Assays:
Assay in all cases: DAPPL (digital affinity profiling via proximity ligation, sequencing); 10 mM Tris-HCl pH 7.5, 50 mM NaCl, 1 mM DTT, 4% glycerol, room temperature, 30 min; GST-TFs on glutathione beads, 16-mer random dsDNA library, 0.1% formaldehyde crosslink after washing; high values mean tight binding
FLI1 = biological target: T1, FLI1 (Homo sapiens, UniProt Q01543 1-452); conditions: protein: recombinant; tags: N-terminal GST; dsDNA, one strand shown
T1 sequence: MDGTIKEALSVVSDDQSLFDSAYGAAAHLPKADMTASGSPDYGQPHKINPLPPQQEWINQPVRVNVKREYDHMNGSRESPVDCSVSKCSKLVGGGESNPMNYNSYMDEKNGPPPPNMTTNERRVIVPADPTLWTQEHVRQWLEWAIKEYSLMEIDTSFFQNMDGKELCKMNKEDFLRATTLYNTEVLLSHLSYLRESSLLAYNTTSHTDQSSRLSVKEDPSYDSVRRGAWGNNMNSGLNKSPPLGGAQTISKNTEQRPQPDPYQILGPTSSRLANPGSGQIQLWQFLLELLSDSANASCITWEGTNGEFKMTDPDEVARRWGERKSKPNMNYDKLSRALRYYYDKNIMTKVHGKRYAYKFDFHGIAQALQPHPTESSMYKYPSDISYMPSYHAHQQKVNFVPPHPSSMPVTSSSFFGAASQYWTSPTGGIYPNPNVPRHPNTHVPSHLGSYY
Procedure, shortened: (§1)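 In yeast, human transcription factors were expressed with a GST fusion, then pulled down on glutathione beads and given DNA barcodes. Pooled with a tag-only sample, they were exposed to 200 nmole of a 16-mer random double-stranded DNA library (Tris/NaCl/DTT/glycerol buffer, room temperature, 30 min), washed, crosslinked with 0.1% formaldehyde, proximity-ligated using BsaI/T4 ligase for 1 h at 37 °C, PCR-amplified and read on an Illumina NextSeq500. Each hexamer's frequency of reads for a factor, divided by the matching frequency for the tag-only sample, gives the binding signal.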

ELK1 = biological target: T2, ELK1 (Homo sapiens, UniProt P19419 1-428); conditions: protein: recombinant; tags: N-terminal GST; dsDNA, one strand shown
T2 sequence: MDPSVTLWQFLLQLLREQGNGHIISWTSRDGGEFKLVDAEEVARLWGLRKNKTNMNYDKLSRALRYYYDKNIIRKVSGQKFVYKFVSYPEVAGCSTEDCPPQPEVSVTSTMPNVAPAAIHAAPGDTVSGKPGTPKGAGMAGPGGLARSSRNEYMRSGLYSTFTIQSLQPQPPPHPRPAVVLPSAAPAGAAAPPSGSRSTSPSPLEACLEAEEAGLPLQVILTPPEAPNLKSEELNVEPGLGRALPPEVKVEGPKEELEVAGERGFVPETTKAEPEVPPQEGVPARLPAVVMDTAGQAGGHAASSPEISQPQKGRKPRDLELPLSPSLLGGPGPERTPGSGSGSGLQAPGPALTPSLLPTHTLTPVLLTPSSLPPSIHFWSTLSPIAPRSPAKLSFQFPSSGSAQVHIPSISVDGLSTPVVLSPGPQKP
Procedure, shortened: as §1

GABPA = biological target: T3, GABPA (Homo sapiens, UniProt Q06546 1-454); conditions: protein: recombinant; tags: N-terminal GST; dsDNA, one strand shown
T3 sequence: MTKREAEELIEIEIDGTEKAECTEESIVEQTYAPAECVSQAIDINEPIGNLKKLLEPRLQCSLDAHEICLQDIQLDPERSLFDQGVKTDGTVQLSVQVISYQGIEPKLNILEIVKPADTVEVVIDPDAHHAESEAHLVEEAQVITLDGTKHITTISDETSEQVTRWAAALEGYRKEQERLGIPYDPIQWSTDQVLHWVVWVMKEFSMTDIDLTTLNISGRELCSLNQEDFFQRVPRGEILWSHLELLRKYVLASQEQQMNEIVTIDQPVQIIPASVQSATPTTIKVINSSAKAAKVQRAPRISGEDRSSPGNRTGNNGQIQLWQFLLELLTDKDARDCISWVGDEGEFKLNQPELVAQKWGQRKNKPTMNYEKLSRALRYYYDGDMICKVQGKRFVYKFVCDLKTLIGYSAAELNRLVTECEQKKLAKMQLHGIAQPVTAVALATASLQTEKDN
Procedure, shortened: as §1

ERG = biological target: T4, ERG (Homo sapiens, UniProt P11308 1-479); conditions: protein: recombinant; tags: N-terminal GST; dsDNA, one strand shown
T4 sequence: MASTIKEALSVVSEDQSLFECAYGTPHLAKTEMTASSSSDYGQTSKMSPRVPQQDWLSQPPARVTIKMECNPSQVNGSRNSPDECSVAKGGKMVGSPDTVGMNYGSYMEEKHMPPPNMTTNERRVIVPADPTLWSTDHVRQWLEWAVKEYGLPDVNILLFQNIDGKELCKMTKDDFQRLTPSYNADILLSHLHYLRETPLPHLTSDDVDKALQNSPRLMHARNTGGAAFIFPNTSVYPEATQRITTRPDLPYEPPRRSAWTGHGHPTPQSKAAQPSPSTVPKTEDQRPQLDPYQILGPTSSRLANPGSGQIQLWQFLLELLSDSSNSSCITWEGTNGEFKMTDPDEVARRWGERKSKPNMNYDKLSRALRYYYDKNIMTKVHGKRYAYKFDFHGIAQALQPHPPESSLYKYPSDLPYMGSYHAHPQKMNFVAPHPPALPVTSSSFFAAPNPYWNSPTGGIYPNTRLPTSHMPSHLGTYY
Procedure, shortened: as §1

ELF1 = ELF1 (Homo sapiens, UniProt P32519 1-619); conditions: protein: recombinant; tags: N-terminal GST; dsDNA, one strand shown
ELF1, sequence (P32519 whole entry): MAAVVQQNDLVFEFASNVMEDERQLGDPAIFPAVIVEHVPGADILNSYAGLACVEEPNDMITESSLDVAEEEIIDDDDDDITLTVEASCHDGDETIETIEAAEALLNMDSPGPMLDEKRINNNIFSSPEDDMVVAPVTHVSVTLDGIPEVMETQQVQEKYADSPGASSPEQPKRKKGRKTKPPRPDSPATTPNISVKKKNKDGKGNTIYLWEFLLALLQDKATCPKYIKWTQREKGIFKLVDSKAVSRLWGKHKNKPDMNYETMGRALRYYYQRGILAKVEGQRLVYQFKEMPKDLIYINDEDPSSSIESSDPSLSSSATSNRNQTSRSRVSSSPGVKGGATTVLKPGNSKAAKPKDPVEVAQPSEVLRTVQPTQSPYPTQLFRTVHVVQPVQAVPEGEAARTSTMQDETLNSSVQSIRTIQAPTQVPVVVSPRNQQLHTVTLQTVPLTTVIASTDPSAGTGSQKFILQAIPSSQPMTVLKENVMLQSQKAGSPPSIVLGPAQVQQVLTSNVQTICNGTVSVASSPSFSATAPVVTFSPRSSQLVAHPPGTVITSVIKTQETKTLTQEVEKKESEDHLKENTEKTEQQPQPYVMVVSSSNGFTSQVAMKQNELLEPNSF
Procedure, shortened: as §1

EHF = biological target: T5, EHF (Homo sapiens, UniProt Q9NZC4 1-300); conditions: protein: recombinant; tags: N-terminal GST; dsDNA, one strand shown
T5 sequence: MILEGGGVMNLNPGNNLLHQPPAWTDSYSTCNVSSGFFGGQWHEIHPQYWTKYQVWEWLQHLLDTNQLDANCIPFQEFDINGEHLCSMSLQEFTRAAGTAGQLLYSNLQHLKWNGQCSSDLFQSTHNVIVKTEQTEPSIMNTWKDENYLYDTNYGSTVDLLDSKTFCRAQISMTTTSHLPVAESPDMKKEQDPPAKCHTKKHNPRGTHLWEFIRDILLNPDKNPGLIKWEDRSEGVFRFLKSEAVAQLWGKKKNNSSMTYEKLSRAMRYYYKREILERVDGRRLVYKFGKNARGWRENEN
Procedure, shortened: as §1

SPI1 = SPI1 (Homo sapiens, UniProt P17947 1-270); conditions: protein: recombinant; tags: N-terminal GST; dsDNA, one strand shown
Procedure, shortened: as §1

SPIB = SPIB (Homo sapiens, UniProt Q01892 1-262); conditions: protein: recombinant; tags: N-terminal GST; dsDNA, one strand shown
SPIB, sequence (Q01892 whole entry): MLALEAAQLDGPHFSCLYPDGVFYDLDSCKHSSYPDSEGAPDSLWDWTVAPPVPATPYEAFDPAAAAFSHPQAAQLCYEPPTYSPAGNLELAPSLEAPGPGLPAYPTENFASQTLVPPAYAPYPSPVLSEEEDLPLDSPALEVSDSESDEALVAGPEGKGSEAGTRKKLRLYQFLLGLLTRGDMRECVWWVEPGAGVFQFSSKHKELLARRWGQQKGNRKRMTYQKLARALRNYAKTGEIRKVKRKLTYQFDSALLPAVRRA
Procedure, shortened: as §1

ELK3 = biological target: T6, ELK3 (Homo sapiens, UniProt P41970 1-407); conditions: protein: recombinant; tags: N-terminal GST; dsDNA, one strand shown
T6 sequence: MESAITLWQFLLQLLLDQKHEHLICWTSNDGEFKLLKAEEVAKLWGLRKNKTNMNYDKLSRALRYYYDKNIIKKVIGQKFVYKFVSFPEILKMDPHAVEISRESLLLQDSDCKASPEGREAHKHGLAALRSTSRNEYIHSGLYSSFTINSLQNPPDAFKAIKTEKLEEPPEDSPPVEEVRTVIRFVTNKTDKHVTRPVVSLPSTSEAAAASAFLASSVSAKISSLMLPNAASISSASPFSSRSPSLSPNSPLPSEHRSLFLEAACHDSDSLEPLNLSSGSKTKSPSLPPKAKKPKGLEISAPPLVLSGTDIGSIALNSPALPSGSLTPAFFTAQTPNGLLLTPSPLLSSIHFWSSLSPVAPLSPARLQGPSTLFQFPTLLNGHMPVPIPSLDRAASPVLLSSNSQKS
Procedure, shortened: as §1

FEV = biological target: T7, FEV (Homo sapiens, UniProt Q99581 1-238); conditions: protein: recombinant; tags: N-terminal GST; dsDNA, one strand shown
T7 sequence: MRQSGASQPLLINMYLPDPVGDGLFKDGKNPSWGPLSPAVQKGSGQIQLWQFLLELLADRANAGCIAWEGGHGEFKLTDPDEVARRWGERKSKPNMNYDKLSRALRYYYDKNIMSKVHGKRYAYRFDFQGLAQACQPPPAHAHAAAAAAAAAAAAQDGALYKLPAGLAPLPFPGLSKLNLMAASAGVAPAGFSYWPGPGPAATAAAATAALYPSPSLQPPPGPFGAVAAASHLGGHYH
Procedure, shortened: as §1

ETV5 = ETV5 (Homo sapiens, UniProt P41161 1-510); conditions: protein: recombinant; tags: N-terminal GST; dsDNA, one strand shown
ETV5, sequence (P41161 whole entry): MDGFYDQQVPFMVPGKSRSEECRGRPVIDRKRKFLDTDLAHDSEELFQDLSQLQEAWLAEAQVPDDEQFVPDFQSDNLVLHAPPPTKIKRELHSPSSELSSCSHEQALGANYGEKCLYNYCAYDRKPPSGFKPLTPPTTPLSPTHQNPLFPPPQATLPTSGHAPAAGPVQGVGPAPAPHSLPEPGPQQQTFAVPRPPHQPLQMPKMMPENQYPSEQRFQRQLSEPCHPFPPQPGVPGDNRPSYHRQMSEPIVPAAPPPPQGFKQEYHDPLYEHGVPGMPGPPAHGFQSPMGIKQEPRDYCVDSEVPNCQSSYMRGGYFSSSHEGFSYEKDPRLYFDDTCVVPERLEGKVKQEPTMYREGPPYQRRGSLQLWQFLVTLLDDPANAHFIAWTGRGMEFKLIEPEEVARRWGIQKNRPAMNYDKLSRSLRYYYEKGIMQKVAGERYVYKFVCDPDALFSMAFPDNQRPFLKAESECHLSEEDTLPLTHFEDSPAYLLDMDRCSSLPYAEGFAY
Procedure, shortened: as §1

HSF1 = HSF1 (Homo sapiens, UniProt Q00613 1-529); conditions: protein: recombinant; tags: N-terminal GST; chain copies: 3; dsDNA, one strand shown
HSF1, sequence (Q00613 whole entry): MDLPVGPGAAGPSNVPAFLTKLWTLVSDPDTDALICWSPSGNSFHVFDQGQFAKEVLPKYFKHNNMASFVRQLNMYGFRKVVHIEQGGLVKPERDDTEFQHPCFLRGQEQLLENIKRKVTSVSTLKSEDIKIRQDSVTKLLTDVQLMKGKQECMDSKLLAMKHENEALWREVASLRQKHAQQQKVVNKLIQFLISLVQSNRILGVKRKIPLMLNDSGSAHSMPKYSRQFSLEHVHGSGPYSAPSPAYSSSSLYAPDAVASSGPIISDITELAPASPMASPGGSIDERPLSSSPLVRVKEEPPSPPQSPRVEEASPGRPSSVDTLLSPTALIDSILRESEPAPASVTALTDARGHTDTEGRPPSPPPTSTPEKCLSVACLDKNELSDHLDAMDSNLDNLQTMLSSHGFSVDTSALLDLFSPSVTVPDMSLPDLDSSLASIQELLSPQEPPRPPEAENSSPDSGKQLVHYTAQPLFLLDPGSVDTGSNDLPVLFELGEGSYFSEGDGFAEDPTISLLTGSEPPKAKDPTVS
Procedure, shortened: as §1

SPIC = biological target: T8, SPIC (Homo sapiens, UniProt Q8N5J4 1-248); conditions: protein: recombinant; tags: N-terminal GST; dsDNA, one strand shown
T8 sequence: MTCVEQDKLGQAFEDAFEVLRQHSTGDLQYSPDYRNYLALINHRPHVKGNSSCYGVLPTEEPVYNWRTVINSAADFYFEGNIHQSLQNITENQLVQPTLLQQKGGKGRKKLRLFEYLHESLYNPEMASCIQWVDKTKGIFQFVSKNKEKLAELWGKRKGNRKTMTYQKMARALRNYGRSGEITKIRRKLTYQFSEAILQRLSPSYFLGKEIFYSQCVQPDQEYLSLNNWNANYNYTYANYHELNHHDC
Procedure, shortened: as §1

ELF4 = ELF4 (Homo sapiens, UniProt Q99607 1-663); conditions: protein: recombinant; tags: N-terminal GST; dsDNA, one strand shown
ELF4, sequence (Q99607 whole entry): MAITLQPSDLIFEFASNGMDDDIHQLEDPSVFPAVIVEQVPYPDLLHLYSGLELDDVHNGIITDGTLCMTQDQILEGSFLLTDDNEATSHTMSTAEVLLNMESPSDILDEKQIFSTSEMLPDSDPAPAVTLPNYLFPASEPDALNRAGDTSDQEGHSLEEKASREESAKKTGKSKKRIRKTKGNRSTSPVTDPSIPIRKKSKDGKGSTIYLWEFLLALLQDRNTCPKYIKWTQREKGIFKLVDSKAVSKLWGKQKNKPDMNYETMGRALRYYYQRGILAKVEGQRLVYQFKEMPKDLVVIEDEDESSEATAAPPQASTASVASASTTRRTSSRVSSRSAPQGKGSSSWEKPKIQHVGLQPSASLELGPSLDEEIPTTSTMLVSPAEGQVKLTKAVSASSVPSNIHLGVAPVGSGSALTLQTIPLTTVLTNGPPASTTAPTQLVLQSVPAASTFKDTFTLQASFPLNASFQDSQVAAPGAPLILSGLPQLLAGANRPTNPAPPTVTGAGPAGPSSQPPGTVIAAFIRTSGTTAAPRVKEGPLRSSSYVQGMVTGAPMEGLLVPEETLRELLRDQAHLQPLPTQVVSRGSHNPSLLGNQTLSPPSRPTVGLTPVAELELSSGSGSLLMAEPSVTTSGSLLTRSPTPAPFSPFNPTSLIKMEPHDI
Procedure, shortened: as §1

ELK4 = biological target: T9, ELK4 (Homo sapiens, UniProt P28324-2 1-405); conditions: protein: recombinant; tags: N-terminal GST; dsDNA, one strand shown
T9 sequence: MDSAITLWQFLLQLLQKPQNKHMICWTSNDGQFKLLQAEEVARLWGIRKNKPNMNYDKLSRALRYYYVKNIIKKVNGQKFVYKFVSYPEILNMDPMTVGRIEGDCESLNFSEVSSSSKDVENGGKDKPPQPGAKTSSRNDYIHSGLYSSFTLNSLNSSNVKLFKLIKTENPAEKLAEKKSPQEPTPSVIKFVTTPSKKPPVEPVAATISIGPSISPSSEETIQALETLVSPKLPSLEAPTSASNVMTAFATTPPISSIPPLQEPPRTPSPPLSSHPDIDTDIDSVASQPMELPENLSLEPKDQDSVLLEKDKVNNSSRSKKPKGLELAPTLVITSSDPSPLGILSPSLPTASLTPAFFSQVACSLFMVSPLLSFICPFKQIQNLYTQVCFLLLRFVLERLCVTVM
Procedure, shortened: as §1

ETV2 = biological target: T10, ETV2 (Homo sapiens, UniProt O00321 1-342); conditions: protein: recombinant; tags: N-terminal GST; dsDNA, one strand shown
T10 sequence: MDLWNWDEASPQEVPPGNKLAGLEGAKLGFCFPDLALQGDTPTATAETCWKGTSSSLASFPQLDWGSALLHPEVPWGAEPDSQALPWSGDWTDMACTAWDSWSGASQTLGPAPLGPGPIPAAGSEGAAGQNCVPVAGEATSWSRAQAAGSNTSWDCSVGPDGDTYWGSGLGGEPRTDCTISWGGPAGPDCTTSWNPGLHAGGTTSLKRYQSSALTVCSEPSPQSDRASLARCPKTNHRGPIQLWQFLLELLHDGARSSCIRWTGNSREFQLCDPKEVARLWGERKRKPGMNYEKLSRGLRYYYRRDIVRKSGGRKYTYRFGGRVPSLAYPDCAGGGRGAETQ
Procedure, shortened: as §1

ELF3 = biological target: T11, ELF3 (Homo sapiens, UniProt P78545 1-371); conditions: protein: recombinant; tags: N-terminal GST; dsDNA, one strand shown
T11 sequence: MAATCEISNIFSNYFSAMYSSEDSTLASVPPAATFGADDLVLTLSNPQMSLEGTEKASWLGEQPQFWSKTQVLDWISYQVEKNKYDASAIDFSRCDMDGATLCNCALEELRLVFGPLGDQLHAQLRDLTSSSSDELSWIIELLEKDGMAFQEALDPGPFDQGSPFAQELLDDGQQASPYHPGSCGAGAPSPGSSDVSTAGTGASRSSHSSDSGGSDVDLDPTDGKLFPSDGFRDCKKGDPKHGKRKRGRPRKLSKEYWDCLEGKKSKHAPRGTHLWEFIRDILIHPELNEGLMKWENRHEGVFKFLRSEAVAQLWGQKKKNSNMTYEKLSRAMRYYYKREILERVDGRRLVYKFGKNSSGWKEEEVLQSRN
Procedure, shortened: as §1

CRX = CRX (Homo sapiens, UniProt O43186 1-299); conditions: protein: recombinant; tags: N-terminal GST; dsDNA, one strand shown
CRX, sequence (O43186 whole entry): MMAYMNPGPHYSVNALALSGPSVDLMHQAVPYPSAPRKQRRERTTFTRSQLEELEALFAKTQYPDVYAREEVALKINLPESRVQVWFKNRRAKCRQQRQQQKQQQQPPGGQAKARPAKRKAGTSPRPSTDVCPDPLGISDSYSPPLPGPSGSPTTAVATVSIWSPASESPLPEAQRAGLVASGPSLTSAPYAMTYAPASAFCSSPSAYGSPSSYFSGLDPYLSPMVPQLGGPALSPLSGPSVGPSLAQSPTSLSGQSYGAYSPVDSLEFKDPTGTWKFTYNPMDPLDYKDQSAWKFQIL
Procedure, shortened: as §1

ETV1 = ETV1 (Homo sapiens, UniProt P50549 1-477); conditions: protein: recombinant; tags: N-terminal GST; dsDNA, one strand shown
ETV1, sequence (P50549 whole entry): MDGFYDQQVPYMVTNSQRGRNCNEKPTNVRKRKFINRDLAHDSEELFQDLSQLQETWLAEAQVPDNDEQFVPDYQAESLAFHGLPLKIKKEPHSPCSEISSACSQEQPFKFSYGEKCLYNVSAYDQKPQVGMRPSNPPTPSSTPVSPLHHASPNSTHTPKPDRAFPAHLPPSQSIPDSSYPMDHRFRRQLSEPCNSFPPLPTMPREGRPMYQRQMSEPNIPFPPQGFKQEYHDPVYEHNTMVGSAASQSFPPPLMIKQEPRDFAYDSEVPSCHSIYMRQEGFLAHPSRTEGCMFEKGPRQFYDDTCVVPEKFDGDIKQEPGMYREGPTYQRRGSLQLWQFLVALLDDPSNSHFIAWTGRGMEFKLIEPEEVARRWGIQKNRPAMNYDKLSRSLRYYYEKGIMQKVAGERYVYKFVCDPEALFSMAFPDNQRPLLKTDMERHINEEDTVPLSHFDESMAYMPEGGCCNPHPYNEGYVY
Procedure, shortened: as §1

ATGAGC
binding signal (FLI1): 1.11 fold enrichment (6-mer frequency, TF over GST control)
binding signal (ELK1): 1.27 fold enrichment (6-mer frequency, TF over GST control)
binding signal (GABPA): 1.33 fold enrichment (6-mer frequency, TF over GST control)
binding signal (ERG): 1.2 fold enrichment (6-mer frequency, TF over GST control)
binding signal (ELF1): 1.24 fold enrichment (6-mer frequency, TF over GST control)
binding signal (EHF): 1.18 fold enrichment (6-mer frequency, TF over GST control)
binding signal (SPI1): 1.13 fold enrichment (6-mer frequency, TF over GST control)
binding signal (SPIB): 1.24 fold enrichment (6-mer frequency, TF over GST control)
binding signal (ELK3): 1.19 fold enrichment (6-mer frequency, TF over GST control)
binding signal (FEV): 1.24 fold enrichment (6-mer frequency, TF over GST control)
binding signal (ETV5): 1.23 fold enrichment (6-mer frequency, TF over GST control)
binding signal (HSF1): 1.13 fold enrichment (6-mer frequency, TF over GST control)
binding signal (SPIC): 1.29 fold enrichment (6-mer frequency, TF over GST control)
binding signal (ELF4): 1.29 fold enrichment (6-mer frequency, TF over GST control)
binding signal (ELK4): 1.26 fold enrichment (6-mer frequency, TF over GST control)
binding signal (ETV2): 1.3 fold enrichment (6-mer frequency, TF over GST control)
binding signal (ELF3): 1.35 fold enrichment (6-mer frequency, TF over GST control)
binding signal (CRX): 1.31 fold enrichment (6-mer frequency, TF over GST control)
binding signal (ETV1): 1.14 fold enrichment (6-mer frequency, TF over GST control)

Reference: publication PMC7862700, “An all-to-all approach to the identification of sequence-specific readers for epigenetic DNA modifications on cytosine”
